Source: PubChem (National Center for Advancing Translational Sciences (NCATS))
HT1080NT lethal: qHTS for induction of synthetic lethality in tumor cells producing 2HG: qHTS for the HT-1080-NT fibrosarcoma cell line | AID 686970, 2013 | HT-1080-NT fibrosarcoma viability, CellTiter-Glo ATP luminescence, 48 h | Potency, µM (highest dose often 46.1 µM), actives largely listed as cytotoxic | actives 1.6% (n = 360,000);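 further: NT is the 2HG producing partner of a matched IDH1 knockdown line; nearly all actives have a fitted effect of over 55% in size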
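Fibrosarcoma NT cells, 750 per well in 5% FBS RPMI, were exposed to compound for 48 hours. Viability: CellTiter-Glo luminescence.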
IL-1B inflam inh: qHTS for Inhibitors of Inflammasome Signaling: IL-1-beta AlphaLISA Primary Screen; THP-1 LPS/ATP IL-1B secretion, AlphaLISA, 16 h; stronger effect = lower value; activity change, % at 57.5 µM; actives 4.7% (n = 360,000); AID 743279, 2014; in the data active means activity change below about -50%; inconclusive means mostly about -30% to -49%
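THP-1 cells pretreated 1 hr with compounds (up to 57.5 uM final), then stimulated with LPS (250 ng/mL final) plus ATP (1.25 mM final); secreted IL-1B measured by AlphaLISA after 16 hr, decreased signal indicating inhibition.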
HT1080 IDH1KD tx: qHTS for induction of synthetic lethality in tumor cells producing 2HG: qHTS for the HT-1080-IDH1KD cell line | Potency, µM (series often up to 46.1 µM), most hits filed as cytotoxic | HT-1080 IDH1 knockdown viability, ATP luminescence, 48 h | actives 2% (n = 360,000)
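Assay cells: HT-1080 with IDH1 knockdown, 750 per well, RPMI/5% FBS. Exposure: 48 h at 37 °C following 2 h pre-incubation. Read: CellTiter-Glo luminescence; fitted concentration-response, curve class assigned.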
TDP1 cell CPT: qHTS for Inhibitors of human tyrosyl-DNA phosphodiesterase 1 (TDP1): qHTS in cells in presence of CPT; chicken DT40 Tdp1-/-;hTDP1 cells + 20 nM CPT, ATP luminescence, 48 h; Potency, µM (titrated, usually from 46.2 µM), most hits filed as inhibitors; actives 12% (n = 420,000); AID 686979, 2013; further: nearly all actives have a fitted effect of over 55% in size
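Chicken DT40 Tdp1-/- cells stably complemented with human TDP1 were seeded at 400 cells/well in medium containing 20 nM camptothecin, exposed to pin-transferred compounds, and grown at 37 °C for at least 48 hr. Viability was read as ATP luminescence.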
uPA surface inh: qHTS for Inhibitors of Cell Surface uPA Generation; cell surface uPA generation assay, qHTS; Potency, µM (highest dose often 38.3 µM), actives largely listed as inhibitors; actives 0.31% (n = 330,000); AID 540303, 2011; active means well fitted inhibition curve with a large enough effect; inconclusive means small, poorly fitted or top-dose-only effect; inactive means no such curve, though single readings can be large or run the other way; tested in mouse RAW 264.7 cells; further: nearly all actives have a fitted effect of over 55% in size
TDP1 cell noCPT: qHTS for Inhibitors of human tyrosyl-DNA phosphodiesterase 1 (TDP1): qHTS in cells in absence of CPT | AID 686978, 2013 | actives 15% (n = 420,000) | Potency, µM (series often up to 46.2 µM), hits mostly inhibitors | DT40 Tdp1-/- hTDP1 cells, no CPT, ATP luminescence, 48 h; further: nearly all actives have a fitted effect of over 55% in size
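Compound effects on proliferation are scored in DT40 Tdp1-/-;hTDP1 cells in the absence of CPT. ATP levels (CellTiter-Glo luminescence) are recorded after a ≥48 hr, 37 °C incubation.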
Hits are given with their value; – = inactive; ? = inconclusive; · = no result given; ! = not active in a repeat; [ ] = remark or other dose. Compounds with a hit are over-represented: about 19% of the library has one in this group of screens. Unless noted, the call rests on the fitted dose curve; in most records, active means well fitted curve in the direction sought with a large enough effect; inconclusive means small, poorly fitted or top-dose-only effect, or another doubt; inactive means no such curve, though single readings can be large; an effect the other way counts as inactive or inconclusive.

SMILES	HT1080NT lethal	IL-1B inflam inh	HT1080 IDH1KD tx	TDP1 cell CPT	uPA surface inh	TDP1 cell noCPT
CCN(CC)S(=O)(=O)c1ccc(Cl)c(NC(=O)COc2ccccc2[N+](=O)[O-])c1	?	–	?	?	–	23.1µM
Cc1ccc(CNC(=O)C2c3ccccc3C(=O)N3CCc4ccccc4C23)o1 (stereo not given)	–[9.24 µM]	–	?	?	·	23µM
CCN(C(=O)c1cc2c(=O)[nH]c3ccc(C)cc3c2s1)c1cccc(C)c1	–	–	–	?	–	18µM
Cc1ccc(-n2nnnc2CNC(=O)c2ccc(F)cc2)cc1C	·	·	·	–	·	–
CCc1ccc(NC(=O)CN2C(=O)C3(SCC(=O)N3c3ccccc3)c3ccccc32)cc1 (stereo not given)	·	·	·	20.6µM	·	?
c1cc2c(c(NCc3ccncc3)c1)CCCC2	–	–	–	12µM	–	12µM
C[C@H]1CN([C@@H](C)CO)C(=O)c2cc(C#CC3CCCC3)cnc2O[C@H]1CN(C)C(=O)Cc1ccccn1	–	–	–	–	·	–
CC(C)(C)c1ccc(-c2noc(CCC(=O)NCc3ccco3)n2)cc1	?	-57	?	18µM	–	26µM
CC(C)(C)c1ccc(OCC(=O)N(c2ccccn2)C2CCCCC2)cc1	–	–	–	?	–	15µM
CCOC(=O)C1(Cc2cccc(OC)c2)CCN(C/C=C/c2ccccc2)CC1	–	-91.6	–	16.4µM	–	18.4µM
COc1ccc(OC)c(CCNC(=O)c2ccc(NC3=NC4CS(=O)(=O)CC4S3)cc2)c1 (stereo not given)	–	–	–	–	–	–
O=C(N/N=C/c1ccc2cccc(OCc3ccccc3)c2n1)c1ccc(Br)cc1	–	–	?	16µM	–	?
COc1cccc(N2CC(NS(=O)(=O)c3ccc4ccccc4c3)CC2=O)c1 (stereo not given)	–	–	–	–	–	29µM
O=C(O)CCN1c2ccccc2Sc2ccccc21	–	–	–	–	–	–
COc1cc(/C=N/NC(=O)c2cc[n+]([O-])cc2)ccc1O	–	–	–	–	–	–
COc1ccc(NC(=O)CN(Cc2ccccc2)S(=O)(=O)c2ccc(C)cc2)cc1Cl	·	·	·	18µM	·	?
CCN(CC)S(=O)(=O)c1nnc(NC(=O)COc2ccc(Cl)cc2)s1	·	·	·	?	·	–
COc1ccc(-c2ccc(C(=O)Nc3cccc(Oc4ccccc4)c3)c3occc23)c(C)c1	–	–	–	23.1µM	·	16.4µM
CC(C)c1ccc(Nc2ncnc3c2c(-c2ccccc2)cn3-c2ccccc2)cc1	·	·	·	3.7µM	·	?
N#C/C(=C\c1cccc(OCC(=O)O)c1)c1nc2ccccc2[nH]1	–	–	–	–	–	–
CN(NC(=O)c1ccc(Cl)cc1)c1ncc(C(F)(F)F)cc1Cl	–	–	–	–	–	?
COCc1ccc2oc(C(=O)O)cc2c1	–	–	–	12µM	–	23µM
O=C(Cn1cccc1C(=O)c1ccccc1)NCc1cccc(Cl)c1	–	–	–	?	–	?
CN(C)C(CNC(=O)C1CCN(S(=O)(=O)c2ccccc2C(F)(F)F)CC1)Cc1ccccc1 (stereo not given)	–	–	–	?	–	?
CN(C)CC(C)(C)CNS(=O)(=O)c1ccc(Cl)c(Cl)c1	–	-53.8!	16.4µM!	–	–	2.31µM!
SMILES	HT1080NT lethal	IL-1B inflam inh	HT1080 IDH1KD tx	TDP1 cell CPT	uPA surface inh	TDP1 cell noCPT
CCOC(=O)c1c(SCCN2CCCCC2)n(-c2ccccc2)c(=S)n(-c2ccccc2)c1=O	–	–	–	2.9µM	–	4.1µM
CCCN1CCc2c(sc3nc(SCC)n(-c4ccc(OC)cc4)c(=O)c23)C1	–	–	–	?	–	13µM
N=c1nc(N)nc2n1NC(c1ccc(F)cc1)=CS2	?	?	?	18.4µM	–	16.4µM
Cc1ncc([N+](=O)[O-])n1Cc1cccc(F)c1	–	–	–	–	–	–
CCCCN(C)c1nc2c(S(=O)(=O)c3ccc(CC)cc3)nnn2c2ccc(Cl)cc12	·	·	·	12µM	·	10µM
O=c1oc(-c2cccc(Cl)c2)nc2c1cnn2-c1ccccc1	–	–	–	?	–	?
CCOc1ccc(C(=O)OCc2cc(=O)n3cc(C)sc3n2)cc1	·	·	·	–	·	–
Cc1ccc(CNc2nc3ccccc3n3nnnc23)cc1	–	–	–	–	–	–
COc1ccc(CN(C)C[C@@H]2OCc3cnnn3CCCC(=O)N([C@H](C)CO)C[C@H]2C)cc1	–	–	–	–	·	–
Cc1cc(SCC(=O)NCC(c2cccs2)N2CCOCC2)c(C)cc1Br (stereo not given)	–	–	–	?	–	18µM
COc1ccc(CC(N)c2csc(NC(=O)Nc3cccc(C(F)(F)F)c3)n2)cc1 (stereo not given)	18µM	-57	16µM	?	·	?
Cc1ccc(C)c(Cn2c3ccccc3c3cnn(CC(=O)NC(C)CCc4ccccc4)c(=O)c32)c1 (stereo not given)	·	·	·	3.26µM	·	3.26µM
COc1ccc(-c2noc(CN(C(=O)c3cccs3)C(C)C)n2)cc1	–[9.24 µM]	–	–	?	·	–
COc1ccc(CNC(=O)C2CCCN2)cc1OC (stereo not given)	–	–	–	–	–	–
CCc1ccccc1NC(=O)CN1C(=O)COc2ccc(S(=O)(=O)Nc3ccccc3)cc21	·	·	·	18.4µM	·	25.9µM
CN(C)c1ccc(-c2csc(C(C)(O)c3ccccc3)n2)cc1 (stereo not given)	–	–	?	14.6µM	·	16.4µM
OC(C[n+]1ccccc1Cl)c1ccccc1 (stereo not given)	·	·	·	–	·	–
CCOc1ccc(OCC)c(S(=O)(=O)NCCOC23CC4CC(CC(C4)C2)C3)c1	–	–	–	?	–	13µM
N#Cc1c(F)cccc1NCc1cccnc1	–	–	–	–	–	–
CC(C)(C)C(=O)Nc1ccc2nc(SCC(=O)N3CCOCC3)sc2c1	·	·	·	–	·	?
CCOC(=O)C1(Cc2cccc(OC)c2)CCN(CCO)CC1	–	–	–	–	–	–
O=C1CCCCC1(O)Cc1ccc2c(c1)OCO2 (stereo not given)	–	–	–	–	–	–
